Tgondii IFNg: inhibitors of Toxoplasma gondii growth with IFN-gamma. Toxoplasma gondii growth in IFN-gamma-treated host cells; stronger effect = lower value. AID 1259416. activity change, negative = inhibition, % (concentration not given with the values). 69,000 compounds, 3.8% hits; in the data active means activity change below about -70%, passing the limit was not always enough;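 further: host cells are HeLa cells infected with Toxoplasma gondii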
Numbers without * were called inactive; i = inactive; ! = not active in a repeat. The entries come from a sample that favours hits as a whole.

SMILES	Tgondii IFNg
COc1ccc(-c2nc3c(s2)CN(S(=O)(=O)c2ccc(C)cc2)CC3)cc1	-76.2*
Cc1nc2ccc(-n3ccnc3-c3ccncc3)cc2[nH]1	-5.2
CCc1cccc2c(CC(=O)Nc3nc(C(C)=O)cs3)c(C)[nH]c12	155.2
O=C(Cn1ncc2c(N3CCCC3)ncnc21)Nc1cccc(F)c1	7.0
Cc1ccc(N2CC3(CCN(C(=O)c4ccn[nH]4)C3)CC2=O)cc1 (stereo unspecified)	0.4
COc1cc2c(cc1OC)CC(=O)N(CCCN(C)C[C@@H]1Cc3cc(OC)c(OC)cc31)CC2	12.8
CCC1CN(Cc2c(C)cc(O)cc2C)CCN1C(C)C (stereo unspecified)	1.7
CCOc1ccccc1C(=O)N1CCC2(CC1)Nc1ccccc1-n1cccc12	40.3
O=S(=O)(Cc1cc(Cl)sc1Cl)c1ccc(Cl)cc1	-101.0*
Cc1ccc(S(=O)(=O)Nc2ccc3c(c2)CCC(=O)N3CC(C)C)cc1Cl	-93.1*
O=C(c1ccco1)N1CCOCC2(CC(CN3CCCC3)CO2)C1 (stereo unspecified)	-2.2
Oc1c(Cl)cc(-c2nc3cnccn3c2NCC2CCCO2)cc1Cl (stereo unspecified)	-11.3
Cc1ccc(C)c(-c2coc(-c3ccc(NC(=O)Nc4ccccc4F)cc3)n2)c1	-34.9
COc1ccccc1C1(O)CCN(CCCn2c3ccccc3c3ccccc32)CC1	-76.9*!
O=C(c1csnn1)N1CCC2(c3ccccc3)CN(CCO)CC2C1 (stereo unspecified)	0.0
CC(C)c1cccc(NC(=O)Cn2ncc3c(N4CCN(c5ccccn5)CC4)ncnc32)c1	-92.9*
Cc1ccc2[nH]c3c(=O)n(CCCN4CCN(C)CC4)cnc3c2c1	-3.9
CCN1CCC2(CN(c3ncccn3)CC23CCN(Cc2ccccn2)CC3)C1=O (stereo unspecified)	-34.9
C[C@@H](Oc1cc(-c2cnn(C3CCNCC3)c2)cnc1N)c1c(Cl)ccc(F)c1Cl	-77.5*
Cc1cc(=O)[nH]c(CNC(=O)C2(N(C)Cc3ccccc3)Cc3ccccc3C2)n1	10.8
O=C(O)c1cncc(-c2cccc(-c3ccn[nH]3)c2)c1	88.0
COc1ccc(-c2ccnc(SCC(=O)Nc3ccccc3)n2)cc1	-23.0
COc1ccc(-c2nnc(-c3nc(NCc4cccc(Br)c4)c4ccccc4n3)o2)cc1	91.3
S=C(Nc1ccccc1)Nc1ccccn1	61.2
Cc1c(Cl)cccc1NC(=O)CC(=O)N1CCCCC1c1cccnc1 (stereo unspecified)	-0.2
SMILES	Tgondii IFNg
Cc1ccc(Nc2cc(C)nc3c(C)cccc23)cc1	-59.1
CNC(=O)c1nc2c(s1)CCN(C(=O)NCc1ccccc1)CC2	66.1
Cn1nc(-c2ccccn2)c2c1NC(=O)CC2c1nc2c(s1)CCCC2 (stereo unspecified)	-21.0
CC(C)C1CN(C(=O)c2cn[nH]c2-n2cnnn2)CCCN1CC1CC1 (stereo unspecified)	-60.5
O=c1c(N=Nc2ccccc2)c(-c2ccccc2)[nH]n1-c1ccccc1	10.8
CC(=O)O/N=C1/CC(C)(C)Cc2onc(C)c21	1.5
Cn1c(=O)c2c(nc(N3CCN=C3SCC(N)=O)n2Cc2ccccc2)n(C)c1=O	-11.4
Cc1ccccc1-c1ccc2c(c1)O[C@@H](CN(C)C(=O)Nc1ccc(C(F)(F)F)cc1)[C@@H](C)CN([C@H](C)CO)S2(=O)=O	65.5
CC(C)C(=O)N1CCc2nc(C(=O)N3CCCCC3)sc2CC1	53.3
O=C1NCc2c1c1c3ccccc3[nH]c1c1[nH]c3ccccc3c21	1.5
CCOc1nc(Nc2ccc(C(C)C)cc2)nc(NC2CCCCC2)n1	-87.0*
CC(CNc1nc(-c2nnc(-c3ccccc3)o2)nc2ccccc12)c1ccccc1 (stereo unspecified)	-115.4*
Cc1cccc(N2C[C@@H]3CN(c4cccnc4)C(=O)[C@@H]3C2)n1	21.4
CCOc1cc2c(cc1OCC)C(c1ccccc1)N(c1ccc(C(=O)O)cc1)C(=O)C2 (stereo unspecified)	-16.2
COc1ccc(S(=O)(=O)N(C)C[C@@H]2OCCCC[C@@H](C)Oc3ccc(NC(=O)Cc4ccccc4)cc3C(=O)N([C@@H](C)CO)C[C@@H]2C)cc1	-32.1
Cc1nnnn1-c1ccc(C(=O)NC(C)c2ccc3c(c2)OCCO3)cc1 (stereo unspecified)	0.5
CC(C)N1CCNC(=O)C1CC(=O)NC1CCN(Cc2ccccn2)CC1 (stereo unspecified)	3.6
COc1ccc(S(=O)(=O)N(C)C[C@H]2OCCCC[C@@H](C)Oc3ccc(NC(=O)Cc4ccccc4)cc3C(=O)N([C@@H](C)CO)C[C@H]2C)cc1	-101.9*
C[C@H](NC(=O)C[C@H]1CC[C@H]2[C@@H](COc3ccc(NS(=O)(=O)c4ccc(Cl)cc4)cc3C(=O)N2C)O1)c1ccccc1	-37.0
CO[C@@H]1CN(C)C(=O)c2cc(NS(=O)(=O)c3cn(C)cn3)ccc2OC[C@@H](C)NC[C@@H]1C	-12.8
CC(C)c1nc2ccc(Br)cn2c1NC1CCCCC1	36.3
CCCN1C(=O)CCc2cc(NS(=O)(=O)c3ccc(Cl)c(Cl)c3)ccc21	-52.1
CC(C)CCNC(=O)c1nc(Nc2ccccc2)c2ccccc2n1	-46.5
COCCC(=O)c1ccc2nnc3nc(C)n(Cc4ccccc4)c3c2c1	-16.0
COc1ccc(-c2nc3c(s2)CN(C(=O)Nc2cc(C)cc(C)c2)CC3)cc1	-30.9
SMILES	Tgondii IFNg
Cc1nn(-c2ccc(F)cc2F)c(=O)c2nc(-c3ccccc3)sc12	-0.4
c1csc(-c2cnc(N3CCCC3)nc2-c2nccs2)c1	-8.1
COc1cc(OC)c(NC(=O)Nc2ccc(-c3nc(-c4ccc(C)cc4)co3)cc2)cc1Cl	-77.1*
CC(C)OC(=O)c1cn(Cc2c(F)cccc2F)c2sc(-c3ccc(NC(=O)C(C)C)cc3)c(CN(C)Cc3ccccc3)c2c1=O	-79.9*
CC1c2cccn2CCN1Cc1ccc(Sc2nncn2C)o1 (stereo unspecified)	3.0
COc1ccc(S(=O)(=O)N(C)C[C@@H]2Oc3c(NC(=O)c4nc5ccccc5s4)cccc3C(=O)N([C@H](C)CO)C[C@@H]2C)cc1	-40.2
COc1ccc(NC(=O)c2nc(Nc3ccccc3)c3ccccc3n2)cc1	117.9
CCOC(=O)[C@@]12CCCN(C(=O)c3cccnc3)C[C@@H]1CN(C(C)=O)C2	1.7
COc1ccc2[nH]c(=O)c3c(c2c1)OC(C)(C)C=C3	-83.4*
O=C(c1ccc(Cl)cc1O)N1CCC2(CCOCC2)CC1	-4.2
Clc1ccc(Nc2nc(Nc3ccc(Cl)cc3)nc(Oc3ccccc3)n2)cc1	-100.2*
CCOc1ccccc1NC(=O)Cn1c(=O)cc(C(=O)N2CCOCC2)c2ccccc21	7.5
Cc1cc(C)cc(S(=O)(=O)N2CCC3(CC2)Nc2ccc(C)c(C)c2-n2cccc23)c1	17.7
CN1C(=O)c2cc(NC(=O)Cc3cccs3)ccc2OC[C@@H]2O[C@H](CC(=O)NCC3CCCCC3)CC[C@@H]21	-77.8*
COc1ccc(S(=O)(=O)N(C)C[C@@H]2OCCCC[C@@H](C)Oc3ccc(NC(=O)Cc4ccccc4)cc3C(=O)N([C@H](C)CO)C[C@@H]2C)cc1	3.3
CC(Oc1ccccc1)c1nnc(SCC(=O)N2CCc3ccccc32)n1C (stereo unspecified)	16.8
Cc1cccc(-c2nc(CSc3nc4c(=O)[nH]cnc4n3-c3ccccc3)c(C)o2)c1	-109.8*
CC1CN(C(=O)c2nc3c(s2)CCCN3C(=O)C2CC2)CC(C)O1 (stereo unspecified)	-45.2
COc1ccccc1-c1nc(Cn2nnc(C(=O)Nc3c(C)cccc3C)c2C)c(C)o1	i

Screening results deposited in PubChem BioAssay by Broad Institute.
